GALK inhibitor = qHTS Assay for Inhibitors of Human Galactokinase (GALK); P51570; Purified GALK, Kinase-Glo residual ATP luminescence; Potency, µM (titrated, usually from 57.5 µM), for inactives: at the highest dose activity change, negative = inhibition, most hits filed as inhibitors; 270,000 tested, 0.007% active; AID 1868, 2009
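5 nM enzyme, 35 uM ATP, 100 uM galactose, 20 mM HEPES pH8.0, 5 mM MgCl2; 1 h RT; residual ATP by Kinase-Glo Plus luminescence, qHTS format.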
PKM2 activator = qHTS Assay for Activators of Human Muscle isoform 2 Pyruvate Kinase; Pyruvate kinase PKM (Homo sapiens), P14618; purified PKM2, Kinase-Glo ATP luminescence, activation; response scale: 0% is enzyme alone, no compound; Potency, µM (series often up to 57.5 µM), inactives show top-dose activation, actives largely listed as activators; 260,000 tested, 0.34% active; AID 1631, 2009; further: nearly all actives have a fitted effect of over 55% in size
Target sequence (P14618 whole entry, looked up, canonical isoform): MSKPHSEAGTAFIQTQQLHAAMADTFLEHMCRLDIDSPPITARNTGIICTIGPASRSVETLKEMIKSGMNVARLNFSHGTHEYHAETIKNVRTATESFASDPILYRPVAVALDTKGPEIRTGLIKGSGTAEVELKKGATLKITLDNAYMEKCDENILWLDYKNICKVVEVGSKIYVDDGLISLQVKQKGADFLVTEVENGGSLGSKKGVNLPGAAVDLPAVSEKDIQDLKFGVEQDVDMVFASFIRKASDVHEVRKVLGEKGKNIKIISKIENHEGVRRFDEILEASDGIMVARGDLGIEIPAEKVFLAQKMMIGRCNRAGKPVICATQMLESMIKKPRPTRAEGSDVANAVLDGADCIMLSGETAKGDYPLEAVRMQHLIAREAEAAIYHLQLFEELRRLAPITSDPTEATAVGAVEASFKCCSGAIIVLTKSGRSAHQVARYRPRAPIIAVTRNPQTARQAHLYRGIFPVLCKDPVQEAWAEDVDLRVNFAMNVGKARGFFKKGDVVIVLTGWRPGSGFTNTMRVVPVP
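Purified hPK-M2 (>95% pure) converted ADP (0.1 mM final) to ATP with 0.5 mM PEP in 50 mM imidazole pH7.2, KCl, MgCl2, Tween 20, BSA; 1 h at room temperature. ATP detected by Kinase-Glo luminescence.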
TrxR1 substrate = qHTS Assay for Substrates of Mammalian Selenoprotein Thioredoxin Reductase 1 (TrxR1): qHTS | Potency, µM (doses to about 114 µM), without a hit: at the top dose activity change, negative = substrate turnover | Thioredoxin reductase 1, cytoplasmic (Rattus norvegicus), O89049 | purified TrxR1 substrate turnover, NADPH consumption readout | 390,000 tested, 0.01% active; further: nearly all actives have a fitted effect of over 50% in size
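Rat TrxR1, dispensed at 90 nM, was prereduced with 400 uM NADPH (final) for 5 min at ~22 deg C, then incubated with compound 15 min before 400 uM selenite. A first-read NADPH fluorescence drop versus no-compound background flagged substrates.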
TrxR1 inh = qHTS Assay for Inhibitors of Mammalian Selenoprotein Thioredoxin Reductase 1 (TrxR1): qHTS; Potency, µM (titrated, usually from 114 µM), for the others: at the top dose activity change, negative = inhibition, hits mostly inhibitors; recombinant rTrxR1, NADPH fluorescence consumption, selenite substrate; 390,000 tested, 1% active; Thioredoxin reductase 1, cytoplasmic (Rattus norvegicus), O89049; further: nearly all actives have a fitted effect of over 65% in size
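Rat TrxR1 (90 nM in the dispensed reagent) was pre-reduced with 400 uM NADPH for 5 min at room temperature, then incubated with compound for 15 min. After 400 uM selenite was added, NADPH fluorescence (Ex 340/Em 450 nm) was followed for 8 min.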
Apoferritin bind = qHTS Assay for Identification of Novel General Anesthetics | Potency, µM (highest dose often 77.5 µM), for the others: top-dose activity change, negative = displacement, hits mostly inhibitors | 350,000 tested, 0.074% active | apoferritin/1-aminoanthracene competitive binding, fluorescence | Ferritin light chain (Equus caballus), P02791; further: nearly all actives have a fitted effect of over 20% in size
Target sequence (P02791 2-175 limits assumed): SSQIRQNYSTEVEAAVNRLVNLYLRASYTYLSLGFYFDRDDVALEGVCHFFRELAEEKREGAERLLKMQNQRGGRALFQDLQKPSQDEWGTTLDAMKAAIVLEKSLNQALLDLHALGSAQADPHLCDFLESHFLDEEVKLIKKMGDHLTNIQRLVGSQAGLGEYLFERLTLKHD
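Horse-spleen apoferritin (10 uM) was mixed with 50% saturated 1-aminoanthracene in PBS, exposed to compounds for 10 min at room temperature, and read for fluorescence (ex 380 nm, em 535 nm). Competitive displacement was fitted with a four-parameter Hill equation.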
IDH1 R132H inh = qHTS for Inhibitors of mutant isocitrate dehydrogenase 1 (IDH1): qHTS. Potency, µM (titrated, usually from 76.6 µM), for inactives: at the top dose activity change, negative = inhibition, actives largely listed as inhibitors. IDH1-R132H enzyme, NADPH consumption, diaphorase/resazurin fluorescence. AID 602179, 2012. Isocitrate dehydrogenase [NADP] cytoplasmic (Homo sapiens), O75874. 390,000 tested, 0.093% active; further: nearly all actives have a fitted effect of over 65% in size
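IDH1-R132H (0.5 ug/mL) preincubated 30 min with compound, then NADPH (0.016 mM) and alpha-KG (2 mM) added; 80 min at RT, pH 7.5. Remaining NADPH coupled via diaphorase/resazurin to fluorescence (540/590 nm); concentration-response curves normalized to no-enzyme control.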
* = called active by the depositor; [ ] = another dose, or the depositor's remark. This is a sample that favours compounds with a hit; in the whole collection about 1.3% have one here. The call rests on the fitted dose curve; in most records, active means well fitted curve in the direction sought with a large enough effect; inconclusive means small, poorly fitted or top-dose-only effect, or another doubt; inactive means no such curve, though single readings can be large; an effect the other way counts as inactive or inconclusive. On the % scale 0 is the no-effect control and ±100 the full control effect; potency means the concentration at half of the fitted maximal effect.

Results for Cc1cccc(CN2CCN(C(=O)c3cccc4ccccc34)CC2)c1 ?
GALK inhibitor: 4%; PKM2 activator: 6%; TrxR1 substrate: -3%[57.1 µM]; TrxR1 inh: 8%[57.1 µM]; Apoferritin bind: -6%; IDH1 R132H inh: 3%

Results for C1=CC2c3ccccc3NC(c3ccncc3)C2C1 (configuration not stated) ?
GALK inhibitor: -1%; PKM2 activator: 19%; TrxR1 substrate: -2%; TrxR1 inh: 7.9µM*; Apoferritin bind: inconclusive; IDH1 R132H inh: -2%

What do the screens show for `COC1=CC(=O)C(OC)=C(OC)C1=O`?
TrxR1 substrate: -9%; TrxR1 inh: 50µM*; IDH1 R132H inh: 22%

How did O=C(CCN1C(=O)c2ccccc2Sc2ncccc21)Nc1ccc(F)cc1 do in these assays?
TrxR1 substrate: -6%; TrxR1 inh: 7.1µM*; Apoferritin bind: 7%; IDH1 R132H inh: 0%

How did CNc1oc(-c2ccc(Cl)cc2)nc1C#N do in these assays?
GALK inhibitor: -6%; PKM2 activator: 9%; TrxR1 substrate: 190%; TrxR1 inh: 40µM*; Apoferritin bind: 29%; IDH1 R132H inh: 5%

Results for O=S1(=O)CCOC[C@H](c2ccccc2)N1Cc1ccc(Cl)c(Cl)c1 ?
TrxR1 substrate: -1%; TrxR1 inh: 31%

Results for O=C(NCc1cccs1)C1CCN(S(=O)(=O)c2cccs2)CC1 ?
GALK inhibitor: 0%; PKM2 activator: 16µM*; TrxR1 substrate: 10%; TrxR1 inh: 10%; Apoferritin bind: 1%; IDH1 R132H inh: 4%

How did COc1ccc(C(C)=O)cc1COC(=O)CNC(=O)C1CCCCC1 do in these assays?
TrxR1 substrate: -4%[2.29 µM]; TrxR1 inh: -6%[2.29 µM]; IDH1 R132H inh: 0%

What do the screens show for `O=C(CS(=O)(=O)c1ccccc1)c1cc2cc(F)ccc2oc1=O`?
GALK inhibitor: -14%; TrxR1 substrate: 3%; TrxR1 inh: 7%; Apoferritin bind: -5%; IDH1 R132H inh: 18%

Results for O=C(O)COc1ccccc1C(Nc1ccccn1)c1cc(Cl)c2cccnc2c1O (configuration not stated) ?
GALK inhibitor: 1%; PKM2 activator: 9%; TrxR1 substrate: -5%[11.4 µM]; TrxR1 inh: inconclusive; Apoferritin bind: -8%; IDH1 R132H inh: -5%

What do the screens show for `COc1ccc(C(C)=O)cc1COC(=O)CNC(=O)c1ccccc1F`?
GALK inhibitor: 0%; PKM2 activator: 3%; TrxR1 substrate: 0%; TrxR1 inh: 16µM*; Apoferritin bind: -18%; IDH1 R132H inh: -1%

Results for CCOC(=O)c1ccc(NC(=O)C2CCCN(c3ccc(Sc4ccc(C)cc4)nn3)C2)cc1 (configuration not stated) ?
TrxR1 substrate: -1%; TrxR1 inh: 7%; Apoferritin bind: 55%; IDH1 R132H inh: -2%

How did OCc1cnc(SCc2ccccc2F)n1Cc1ccc(F)cc1 do in these assays?
TrxR1 substrate: 2%[57.1 µM]; TrxR1 inh: 15%[57.1 µM]; Apoferritin bind: -10%; IDH1 R132H inh: 10%

Results for Cc1ccc(C(=O)OCC(=O)NC(=O)NCc2ccccc2)cc1C ?
TrxR1 substrate: -1%; TrxR1 inh: 6%; IDH1 R132H inh: 0%

Results for O=C(NC1CCCCC1)C1COc2ccccc2O1 (configuration not stated) ?
TrxR1 substrate: -3%; TrxR1 inh: 50µM*; IDH1 R132H inh: 4%

What do the screens show for `CCN1C(=O)C(O)(CC(=O)/C=C/C=C/c2ccccc2)c2ccccc21` (configuration not stated)?
GALK inhibitor: -4%; PKM2 activator: 6%; TrxR1 substrate: -11%; TrxR1 inh: inconclusive; Apoferritin bind: inconclusive; IDH1 R132H inh: 1%

Results for Cc1ccc(Cc2c(C)nc3nc(SCC(=O)NC4CCC(C)CC4)nn3c2C)cc1 (configuration not stated) ?
TrxR1 substrate: 12%[57.1 µM]; TrxR1 inh: 25%[57.1 µM]; Apoferritin bind: 28%; IDH1 R132H inh: 5%

What do the screens show for `COc1ccccc1N(CC(=O)NCCSc1ccccc1)S(=O)(=O)c1ccc(C)cc1`?
TrxR1 substrate: -2%; TrxR1 inh: 15%; Apoferritin bind: 95%; IDH1 R132H inh: -5%

What do the screens show for `Cc1ccc(Sc2c(C)nn(C(=O)COc3ccccc3Br)c2C)cc1`?
TrxR1 substrate: 14%; TrxR1 inh: 41%; Apoferritin bind: 6.3µM*; IDH1 R132H inh: 0%

What do the screens show for `CC1CCN(C(=O)CN2CC(C)Sc3ccccc32)CC1` (configuration not stated)?
TrxR1 substrate: 3%[57.1 µM]; TrxR1 inh: 6%[57.1 µM]; Apoferritin bind: 1%; IDH1 R132H inh: -9%

What do the screens show for `COc1ccc(S(=O)(=O)N2CCN(Cc3cc(OC)c(O)c(OC)c3)CC2)cc1`?
GALK inhibitor: -6%; PKM2 activator: 2%; TrxR1 substrate: -3%; TrxR1 inh: inconclusive; Apoferritin bind: -7%; IDH1 R132H inh: -4%

How did CN(/N=C/c1cccs1)c1cc(=O)n(C)c(=O)[nH]1 do in these assays?
GALK inhibitor: -1%; PKM2 activator: 18%; TrxR1 substrate: -22%; TrxR1 inh: -25%; Apoferritin bind: -4%; IDH1 R132H inh: 8%

How did COc1ccc(N(C(=O)CCl)C(C(=O)NC2CCCCC2)c2cccnc2)cc1 (configuration not stated) do in these assays?
GALK inhibitor: 1%; PKM2 activator: 0%; TrxR1 substrate: 2%; TrxR1 inh: 16µM*; Apoferritin bind: -15%; IDH1 R132H inh: 3%

Results for Cc1ccc(-c2nc3cnccn3c2Nc2ccc(C(C)C)cc2)o1 ?
TrxR1 substrate: 5%; TrxR1 inh: 13µM*
